Measured values from the supplement of paper PMC10849652.
The full data set covers some 7,900 targets. This sample favours those with a hit. About 0.6% of all pairs of compound and target were hits. Values without a mark were called inactive.

Legend:
Experiment in all cases: log2 fold change, soluble protein after heating vs DMSO (PISA); higher = thermal stabilisation; K562 cells, 10 uM, 30 min; active = over 0.2 and 3.5 SD of the protein, either way, in both replicates (recomputed)
[1] = compound: C#Cc1cccc(Nc2ncnc3cc(OCCOC)c(OCCOC)cc23)c1 [erlotinib]
How it was run: (§1)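 K562 cells at 2×10^6 cells/mL were treated for 30 min with 10 μM compound, and aliquots were heated for 3 min over 48°C-58°C before pooling. Extraction used PBS with 0.5% NP-40 at 4°C, and soluble protein was the supernatant after 21,000xg for 90 min, measured by TMTpro 16plex LC-MS/MS with channel sums equalised. Thermal stability values, relative to control samples and from duplicates, are log2 fold changes.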

[2] = compound: C/C(=N\NC(=O)C1=CC(=CC=C1)S(=O)(=O)N2CCOCC2)/C3=C(C=CC(=C3)Cl)O
How it was run: as §1

[3] = compound: C1=CC(=C(C=C1Cl)C2=NC3=NC=CN=C3C(=N2)NC4=CC=NC=C4)F
How it was run: as §1

[4] = compound: C1=CC(=CC=C1C2=NC3=C(N2)C=C(C=C3)C(=O)N)OC4=CC=C(C=C4)Cl
How it was run: as §1

[5] = compound: C1=CC2=C(C=CC(=C2)/C=C\3/C(=O)NC(=NCC4=CC=CS4)S3)N=C1
How it was run: as §1

[6] = compound: C1=CC2=NC=CN=C2C=C1/C=C/3\C(=O)NC(=O)S3
How it was run: as §1

[7] = compound: C1=CC=C(C=C1)C2=NC(=C(N2)C3=CC=NC=C3)C4=CC(=C(C=C4)Cl)O
How it was run: as §1

[8] = compound: C1=CC=C2C(=C1)C3=NNC4=CC=CC(=C43)C2=O
How it was run: as §1

[9] = compound: C1CCN(C1)C(=O)NC2=CC=CC(=C2)NC3=NC=C(C(=N3)NCCC4=CN=CN4)Br
How it was run: as §1

[10] = compound: C1CN(CCC1(CC2=CC=C(C=C2)Cl)N)C3=NC=NC4=C3C=CN4
How it was run: as §1

UniProt P52789, sequence (P52789 whole entry, looked up): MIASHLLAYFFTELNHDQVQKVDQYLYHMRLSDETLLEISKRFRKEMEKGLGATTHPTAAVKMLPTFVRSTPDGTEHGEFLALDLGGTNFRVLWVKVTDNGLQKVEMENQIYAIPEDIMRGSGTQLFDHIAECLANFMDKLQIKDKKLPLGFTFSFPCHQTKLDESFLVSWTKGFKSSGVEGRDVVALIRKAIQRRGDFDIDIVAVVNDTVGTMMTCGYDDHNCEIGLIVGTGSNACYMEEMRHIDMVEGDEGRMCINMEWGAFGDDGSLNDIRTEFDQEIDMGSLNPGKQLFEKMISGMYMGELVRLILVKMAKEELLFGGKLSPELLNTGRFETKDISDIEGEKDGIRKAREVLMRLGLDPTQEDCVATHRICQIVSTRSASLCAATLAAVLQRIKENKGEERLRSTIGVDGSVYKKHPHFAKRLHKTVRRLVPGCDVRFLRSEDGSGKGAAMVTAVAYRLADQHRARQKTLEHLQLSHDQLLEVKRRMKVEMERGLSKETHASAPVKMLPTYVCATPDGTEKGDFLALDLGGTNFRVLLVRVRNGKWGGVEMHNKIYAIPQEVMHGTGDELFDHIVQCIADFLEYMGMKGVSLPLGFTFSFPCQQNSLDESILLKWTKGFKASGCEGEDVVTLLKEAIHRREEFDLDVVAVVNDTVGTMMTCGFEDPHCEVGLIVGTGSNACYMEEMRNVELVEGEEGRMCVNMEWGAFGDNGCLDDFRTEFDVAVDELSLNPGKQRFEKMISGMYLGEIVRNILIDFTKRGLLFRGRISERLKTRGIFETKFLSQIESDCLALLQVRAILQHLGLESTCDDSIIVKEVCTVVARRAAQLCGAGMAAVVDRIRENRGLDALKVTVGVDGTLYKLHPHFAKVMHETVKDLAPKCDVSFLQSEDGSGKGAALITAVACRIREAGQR
UniProt Q92917, sequence (Q92917 whole entry, looked up): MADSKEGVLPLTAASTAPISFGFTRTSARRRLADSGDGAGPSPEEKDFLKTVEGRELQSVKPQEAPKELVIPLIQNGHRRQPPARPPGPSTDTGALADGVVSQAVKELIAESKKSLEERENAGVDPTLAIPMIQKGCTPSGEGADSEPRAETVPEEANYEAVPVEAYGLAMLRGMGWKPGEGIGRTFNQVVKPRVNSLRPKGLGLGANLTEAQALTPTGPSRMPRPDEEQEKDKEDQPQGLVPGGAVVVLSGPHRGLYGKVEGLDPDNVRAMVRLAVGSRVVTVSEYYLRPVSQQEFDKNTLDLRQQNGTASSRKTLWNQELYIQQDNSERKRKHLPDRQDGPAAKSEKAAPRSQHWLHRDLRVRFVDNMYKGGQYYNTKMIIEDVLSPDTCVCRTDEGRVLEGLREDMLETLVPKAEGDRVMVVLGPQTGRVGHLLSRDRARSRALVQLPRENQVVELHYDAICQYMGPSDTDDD
UniProt Q86UX7, sequence (Q86UX7 whole entry, looked up): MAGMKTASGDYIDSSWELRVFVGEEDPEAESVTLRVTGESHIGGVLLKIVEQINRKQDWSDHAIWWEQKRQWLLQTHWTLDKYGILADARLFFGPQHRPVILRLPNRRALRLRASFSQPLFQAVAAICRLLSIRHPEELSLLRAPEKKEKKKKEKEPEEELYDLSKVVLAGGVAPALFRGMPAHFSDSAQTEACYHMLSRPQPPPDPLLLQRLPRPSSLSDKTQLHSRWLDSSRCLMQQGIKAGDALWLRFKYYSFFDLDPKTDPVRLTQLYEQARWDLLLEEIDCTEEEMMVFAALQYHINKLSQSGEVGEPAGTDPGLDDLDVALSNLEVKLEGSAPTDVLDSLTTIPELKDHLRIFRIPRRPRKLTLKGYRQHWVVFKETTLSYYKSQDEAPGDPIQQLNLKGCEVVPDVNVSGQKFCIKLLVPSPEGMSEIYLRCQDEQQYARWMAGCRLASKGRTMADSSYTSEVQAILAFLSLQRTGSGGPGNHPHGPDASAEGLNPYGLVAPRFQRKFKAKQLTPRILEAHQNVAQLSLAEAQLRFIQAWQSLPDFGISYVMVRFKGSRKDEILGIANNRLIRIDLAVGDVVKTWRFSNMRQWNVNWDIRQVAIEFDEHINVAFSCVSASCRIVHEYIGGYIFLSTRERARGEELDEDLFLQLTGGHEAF
UniProt O95363, sequence (O95363 whole entry, looked up): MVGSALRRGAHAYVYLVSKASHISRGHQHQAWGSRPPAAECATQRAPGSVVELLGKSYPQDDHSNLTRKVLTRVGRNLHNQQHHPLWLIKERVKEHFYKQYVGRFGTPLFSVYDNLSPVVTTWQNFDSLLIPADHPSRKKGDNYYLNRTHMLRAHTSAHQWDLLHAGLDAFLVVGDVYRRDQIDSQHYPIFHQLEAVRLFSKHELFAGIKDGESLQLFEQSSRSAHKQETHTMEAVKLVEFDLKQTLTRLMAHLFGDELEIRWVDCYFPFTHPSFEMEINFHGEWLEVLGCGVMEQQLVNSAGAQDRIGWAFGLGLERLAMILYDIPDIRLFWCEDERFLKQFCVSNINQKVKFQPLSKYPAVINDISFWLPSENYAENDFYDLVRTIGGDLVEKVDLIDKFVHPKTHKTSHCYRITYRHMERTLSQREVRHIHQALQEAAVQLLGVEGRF
UniProt P55795, sequence (P55795 whole entry, looked up): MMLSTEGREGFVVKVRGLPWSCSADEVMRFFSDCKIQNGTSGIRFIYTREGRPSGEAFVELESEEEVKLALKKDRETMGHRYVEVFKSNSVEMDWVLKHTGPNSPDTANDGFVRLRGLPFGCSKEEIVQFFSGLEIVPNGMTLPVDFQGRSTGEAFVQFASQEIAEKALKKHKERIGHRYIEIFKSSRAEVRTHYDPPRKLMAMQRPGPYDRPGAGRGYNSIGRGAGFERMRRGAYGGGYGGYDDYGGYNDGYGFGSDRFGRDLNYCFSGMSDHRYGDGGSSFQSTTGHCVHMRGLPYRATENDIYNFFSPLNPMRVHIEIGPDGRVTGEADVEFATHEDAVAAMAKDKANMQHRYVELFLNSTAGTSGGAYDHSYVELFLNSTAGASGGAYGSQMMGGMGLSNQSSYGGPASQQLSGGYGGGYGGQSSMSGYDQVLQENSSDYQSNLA
UniProt Q14C86, sequence (Q14C86 whole entry, looked up): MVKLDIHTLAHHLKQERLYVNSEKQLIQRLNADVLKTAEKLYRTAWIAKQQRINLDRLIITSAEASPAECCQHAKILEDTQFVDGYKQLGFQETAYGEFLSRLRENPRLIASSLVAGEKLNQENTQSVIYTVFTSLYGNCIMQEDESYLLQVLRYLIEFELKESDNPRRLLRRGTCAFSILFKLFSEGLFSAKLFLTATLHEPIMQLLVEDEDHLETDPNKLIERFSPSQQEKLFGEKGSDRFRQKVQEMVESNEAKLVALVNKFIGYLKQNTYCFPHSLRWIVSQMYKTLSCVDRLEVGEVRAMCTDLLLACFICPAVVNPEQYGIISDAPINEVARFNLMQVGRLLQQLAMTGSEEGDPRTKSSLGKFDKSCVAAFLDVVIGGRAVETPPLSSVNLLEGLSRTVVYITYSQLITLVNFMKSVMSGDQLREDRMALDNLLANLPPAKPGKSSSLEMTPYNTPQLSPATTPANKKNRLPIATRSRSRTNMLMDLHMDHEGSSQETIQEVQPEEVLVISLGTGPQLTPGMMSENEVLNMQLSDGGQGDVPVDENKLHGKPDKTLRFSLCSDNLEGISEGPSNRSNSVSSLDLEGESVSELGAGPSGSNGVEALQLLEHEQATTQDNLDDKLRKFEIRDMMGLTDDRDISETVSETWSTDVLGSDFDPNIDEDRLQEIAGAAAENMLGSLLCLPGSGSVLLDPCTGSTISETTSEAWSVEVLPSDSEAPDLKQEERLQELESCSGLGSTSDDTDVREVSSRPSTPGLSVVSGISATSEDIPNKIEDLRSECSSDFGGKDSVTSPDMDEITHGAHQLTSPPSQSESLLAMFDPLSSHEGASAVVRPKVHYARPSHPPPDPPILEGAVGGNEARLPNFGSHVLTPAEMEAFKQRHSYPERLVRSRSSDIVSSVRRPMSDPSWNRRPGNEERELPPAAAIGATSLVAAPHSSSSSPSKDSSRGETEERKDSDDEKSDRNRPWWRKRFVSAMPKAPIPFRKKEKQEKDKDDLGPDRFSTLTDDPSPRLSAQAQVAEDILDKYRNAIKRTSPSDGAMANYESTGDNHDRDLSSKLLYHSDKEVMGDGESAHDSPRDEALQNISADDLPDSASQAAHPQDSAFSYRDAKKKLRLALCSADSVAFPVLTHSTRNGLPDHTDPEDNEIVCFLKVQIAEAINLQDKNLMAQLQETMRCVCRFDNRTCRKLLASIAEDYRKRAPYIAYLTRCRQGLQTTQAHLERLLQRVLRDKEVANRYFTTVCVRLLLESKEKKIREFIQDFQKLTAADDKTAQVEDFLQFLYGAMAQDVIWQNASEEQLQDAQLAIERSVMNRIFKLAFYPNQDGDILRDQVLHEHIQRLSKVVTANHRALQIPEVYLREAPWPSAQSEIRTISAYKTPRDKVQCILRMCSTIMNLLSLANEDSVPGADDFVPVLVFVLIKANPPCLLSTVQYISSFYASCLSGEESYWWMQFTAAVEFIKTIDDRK
UniProt Q9Y6M1, sequence (Q9Y6M1 whole entry, looked up): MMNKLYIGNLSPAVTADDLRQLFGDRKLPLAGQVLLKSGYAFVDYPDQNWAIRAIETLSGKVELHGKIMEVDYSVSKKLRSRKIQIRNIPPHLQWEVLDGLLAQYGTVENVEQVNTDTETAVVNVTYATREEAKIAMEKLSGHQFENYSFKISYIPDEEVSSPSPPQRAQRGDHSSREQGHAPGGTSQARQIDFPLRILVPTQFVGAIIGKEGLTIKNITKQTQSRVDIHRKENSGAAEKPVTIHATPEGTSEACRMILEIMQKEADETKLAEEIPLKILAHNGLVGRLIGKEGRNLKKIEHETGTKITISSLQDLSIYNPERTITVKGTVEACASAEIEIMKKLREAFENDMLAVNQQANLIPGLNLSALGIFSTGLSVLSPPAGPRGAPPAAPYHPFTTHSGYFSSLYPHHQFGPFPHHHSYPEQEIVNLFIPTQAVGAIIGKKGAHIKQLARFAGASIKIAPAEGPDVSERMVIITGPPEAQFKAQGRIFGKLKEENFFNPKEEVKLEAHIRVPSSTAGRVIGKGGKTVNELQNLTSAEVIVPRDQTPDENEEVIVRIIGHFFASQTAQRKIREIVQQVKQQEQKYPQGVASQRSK

Target	log2 fold change [1]	log2 fold change [2]	log2 fold change [3]	log2 fold change [4]	log2 fold change [5]	log2 fold change [6]	log2 fold change [7]	log2 fold change [8]	log2 fold change [9]	log2 fold change [10]
HAT1 (UniProt O14929)	-0.048	0.036	0.044	0.048	-0.075	-0.045	0.03	0.027	-0.055	0.069
GALNT1 (UniProt Q10472)	-0.001	-0.014	-0.069	0.022	0.031	0.006	0.06	-0.003	0.004	0.06
GAPVD1 isoform 6 (UniProt Q14C86)	0.008	0.133	-0.036	-0.043	0.033	0.007	0.002	0.037	-0.012	-0.041
FBXO3 (UniProt Q9UK99)	0.01	0.044	0.141	-0.018	-0.038	0.062	0.112	-0.003	-0.029	0.002
FDXR isoform 7 (UniProt P22570)	0.092	0.033	0.109	-0.126	0.076	-0.13	0.064	0	0.025	0.019
HNRNPH2 (UniProt P55795)	0.019	0.17	0.037	-0.028	0.112	-0.031	-0.047	-0.016	-0.068	0.024
FUCA2 (UniProt Q9BTY2)	-0.001	-0.03	-0.026	0.013	0.015	0.038	0.033	0.029	0.056	0.017
HIKESHI (UniProt Q53FT3)	0.004	0.1	0.017	0.003	0.073	0.02	-0.002	-0.03	-0.056	0.009
FANCD2 isoform 1 (UniProt Q9BXW9)	0.077	0.075	-0.003	0.012	0.145	0.02	0	-0.012	-0.008	0.02
HRC (UniProt P23327)	0.012	-0.056	0.042	-0.018	0.005	0.023	-0.021	-0.087	0.041	0.045
GPD1 (UniProt P21695)	0.55	-0.084	-0.075	-0.305	0.129	-0.149	-0.003	-0.047	-0.043	0.032
GPKOW (UniProt Q92917)	0.099	0.116	0.016	0.016	0.057	0.013	-0.016	0.029	-0.011	0.001
GTF3C4 (UniProt Q9UKN8)	-0.016	0.065	0.026	0.003	0.025	-0.005	0.003	-0.022	-0.026	0.027
HK2 (UniProt P52789)	-0.068	0.037	0.051	0	0.028	-0.015	0.005	-0.017	0.009	0.023
HEATR5B (UniProt Q9P2D3)	-0.009	0.059	-0.128	0.025	-0.067	0.004	0.007	0.05	-0.026	0.043
HMGB3 (UniProt O15347)	-0.037	-0.002	0.047	0.011	-0.267 (active)	-0.042	0.095	-0.006	-0.025	0.023
GBF1 (UniProt Q92538)	-0.012	0.077	-0.049	-0.022	0.075	0.028	-0.036	0.033	-0.026	-0.052
FUCA1 (UniProt P04066)	0.01	0.024	0.049	-0.007	0.031	-0.004	-0.004	0.044	0.012	0.018
FERMT3 (UniProt Q86UX7)	0.019	0.076	0.091	-0.003	0.028	0.02	0.011	0.008	-0.006	0.012
FARS2 (UniProt O95363)	0	0.081	-0.046	0.061	-0.03	-0.018	0.014	0.065	0.084	-0.057
GSK3A (UniProt P49840)	-0.02	0.015	0.01	0.045	-0.001	-0.001	0.18	0.147	0.131	0.019
GSTM4 (UniProt Q03013)	0.084	-0.029	0.217	-0.002	-0.038	0.268	-0.031	-0.128	0.018	0.062
HAUS4 (UniProt Q9H6D7)	-0.112	0.097	0.041	-0.095	0.018	-0.065	-0.085	-0.087	-0.001	0.001
IGF2BP2 (UniProt Q9Y6M1)	-0.013	-0.083	-0.255	-0.015	0.158	0.014	0.007	0.075	0.057	0.075
GTF2A1 (UniProt P52655)	-0.011	-0.052	0.001	-0.011	-0.094	0.034	-0.021	-0.029	-0.024	0.036
HNRNPK isoform 2 (UniProt P61978)	0.042	0.019	-0.003	0	0.058	-0.008	-0.013	-0.024	0.011	0.02
IFRD1 (UniProt O00458)	0.226	-0.021	-0.124	-0.008	0.134	0.199	-0.013	0.068	0.042	-0.04
